# hcDAF-12 act = H. contortus DAF-12 nuclear receptor activators, primary screen, cell-based, luminescence, HEK293, lit1-tk-luc reporter. AID 652067, 2013. HEK293 hcDAF-12 lit1-tk-luc reporter; 0% DMSO, 100% Δ7-dafachronic acid. activation, % at 6.8 µM. 370,000 compounds, 1.4% hits;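 active means activation above the mean of all tested compounds plus 3 SD, cut at about 5.5% in these data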;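 further: 100% = response to 3 µM Δ7-dafachronic acid high control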
# SMARCA2 activ = SMARCA2 (BRM) function activators, primary screen, cell-based, luminescence, high throughput; AID 652017, 2013; activation, % at 9.1 µM; MG213 cells, MMTV-luciferase reporter, dexamethasone, overnight; 370,000 compounds, 1% hits; in the data active means activation above about 7.8%;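 further: 0% = vehicle wells and 100% = reference activator wells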
# ssDAF-12 act = S. stercoralis DAF-12 nuclear receptor activators, primary screen, cell-based, luminescence, HEK293, GRIP1 co-expression, lit1-tk-luc; HEK293 ssDAF-12/GRIP1 lit1-tk-luc reporter; % of 3 µM dafachronic acid response; 370,000 compounds, 1% hits; activation, % at 6.8 µM; AID 652126, 2013;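 active means activation above the mean over all tested compounds plus 3 SD, cut at about 0.9% in these data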;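 further: 0% = DMSO-only wells and 100% = 3 µM delta7-dafachronic acid wells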
# DAX1 inh-1 = DAX1 (NR0B1) inhibitors, primary screen, cell-based, HEK293, Gal4-DAX1, luciferase luminescence; Nuclear receptor subfamily 0 group B member 1 (Homo sapiens), P51843; HEK293 Gal4-DAX1 luciferase reporter; inhibition, % at 6.75 µM; 340,000 compounds, 0.99% hits; AID 504766, 2011;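 active means inhibition above the mean over all tested compounds plus 3 SD, cut at about 4.2% in these data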;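 further: 0% = DAX1-transfected cells with DMSO and 100% = empty-vector control cells with DMSO; inhibition shows as a rise in luminescence from relieved DAX1 repression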
# Target sequence (P51843 207-470 limits assumed): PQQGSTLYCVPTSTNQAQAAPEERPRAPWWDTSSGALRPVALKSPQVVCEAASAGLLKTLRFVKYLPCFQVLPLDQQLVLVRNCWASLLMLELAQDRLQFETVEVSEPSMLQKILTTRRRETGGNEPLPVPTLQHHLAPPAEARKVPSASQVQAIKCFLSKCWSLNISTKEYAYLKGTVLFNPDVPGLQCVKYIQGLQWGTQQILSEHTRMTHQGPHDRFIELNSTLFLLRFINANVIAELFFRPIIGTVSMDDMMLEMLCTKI
# DAX1 inh-2 = DAX1 (NR0B1) inhibitors on StAR promoter, primary screen, cell-based, luminescence, SF-1 (NR5A1), full-length DAX-1; HEK293T StAR-luciferase reporter, SF-1/DAX-1 repression relief; inhibition, % at 6.8 µM; 370,000 compounds, 1.1% hits; AID 652010, 2013;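 active means inhibition above the mean over all tested compounds plus 3 SD, cut at about 3.6% in these data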;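 further: 0% = DAX-1 cells with DMSO and 100% = cells lacking DAX-1 with DMSO; higher inhibition means more luminescence from relief of DAX-1 repression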
# hgDAF-12 ag = H. glycines DAF-12 receptor agonists, primary screen, cell-based, luminescence, HEK293, GAL4 fusion, UAS-luciferase | Nuclear hormone receptor DAF-12 (Heterodera glycines), GAL4 fusion | HEK293 GAL4-hgDAF12 UAS-luciferase reporter, agonist luminescence; normalized to butyrate control | activation, % at 6.8 µM | 370,000 compounds, 1.8% hits | AID 687014, 2013;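 active means activation above a cutoff set at the mean of all screened compounds plus 3 SD, cut at about 10% in these data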;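 further: 0% = DMSO wells and 100% = sodium butyrate wells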
# SMARCA2 act conf = SMARCA2 (BRM) function activators, confirmation, cell-based, luminescence, triplicate | shares compounds with SMARCA2 activ | MG213 cells, MMTV-luciferase with dexamethasone, overnight; MG213 cells expressing E1A, Rb sequestered; DMSO wells 0%, reference activator 100% | activation, % at 9.1 µM | 3,500 compounds, 30% hits | AID 652260, 2013;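 active means activation above its plate's cutoff, the mean activation of tested wells plus 3 SD, cut at about 7.9% in these data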
# GAL4-VP16 Luc = GAL4-VP16 luciferase reporter activation, counter-screen for SMARCA2 (BRM) activator project, cell-based, pG5luc, luminescence, high throughput; shares compounds with SMARCA2 activ; HEK293 GAL4-VP16 pG5luc reporter; scaled: DMSO wells 0%, SAHA wells 100%; activation, % at 9.1 µM; 3,500 compounds, 41% hits; AID 686939, 2013;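 active means activation above the solvent-only control well mean plus 3 SD, averaged across control plates, cut at about 5.2% in these data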
# An asterisk follows results filed as active; · = not tested or not shown. In the library only some 4.8% were active in any assay of this set; here they are far more common.
SMILES,hcDAF-12 act,SMARCA2 activ,ssDAF-12 act,DAX1 inh-1,DAX1 inh-2,hgDAF-12 ag,SMARCA2 act conf,GAL4-VP16 Luc
O=C(COC(=O)c1ccc(S(=O)(=O)N2CCCC2)cc1)Nc1cccc(F)c1,1,10*,-2,-1,-3,3,1,0
O=C(O)C(c1ccccc1)c1ccccc1,2,-3,0,1,1,1,·,·
COc1cc(NC(=O)N2CCc3nc(NCc4cccc(Oc5ccccc5)c4)ncc3C2)cc(OC)c1OC,-1,-7,-1,·,0,-2,·,·
O=C(NCc1cccnc1)c1cccs1,0,9.5*,-1,2,1,0,2,0
CC1(C(=O)NS(=O)(=O)c2ccc(Cl)s2)CCN1C(=O)C1(c2ccc(Cl)cc2)CCC1 (centres undefined),1,-4,-1,·,0,0,·,·
CCS(=O)(=O)c1ccc2c(c1)N(S(C)(=O)=O)CC(C(=O)NCCOC)O2 (centres undefined),-1,12*,-1,0,1,-1,-1,1
COc1cc(/C=C/C(=O)O)cc2c1OCCO2,-1,8.0*,-1,-2,0,0,-5,-1
COC(=O)c1ccc2[nH]c(C(C)(C)O)c(C)c2c1,1,8.2*,-1,0,0,3,3,5
Cc1ccc(S(=O)(=O)N2CCOCC2)cc1C(=O)NCc1cccnc1,-3,10*,-1,0,0,-1,0,1
CCOC(=O)CCCSc1nc(-c2ccc3c(c2)OCO3)cc(C(F)(F)F)c1C#N,1,8.7*,-1,0,0,2,0,2
COc1ccc(Nc2nnc(SCC(=O)N(CC(C)C)C3CCS(=O)(=O)C3)s2)cc1 (centres undefined),0,5,0,1,2,8,·,·
Nc1cc(N)nc(SCc2cccnc2)n1,1,-2,-1,0,1,3,·,·
COCc1cc(=O)n2[nH]c(-c3ccc(C)cc3)cc2n1,4,10*,0,2,2,8,8.9*,5
O=C(Nc1ccc(Nc2ccccc2)cc1)c1ccc(Cl)cc1Cl,-1,2,-1,·,-1,2,·,·
COc1cccc(-c2cc(C(=O)NN3CCOCC3)c3ccccc3n2)c1,-2,-2,-1,-1,-1,-2,·,·
O=C(c1ccc(Cl)cc1)C1CCN(Cc2ccccc2)CC1,0,8.2*,-1,-2,0,-1,-3,-1
COC[C@H]1CCCN1c1cccc2c1S(=O)(=O)N1CC[C@@H](C1)O2,0,2,-1,·,-1,0,·,·
CCOCCCNC(=O)c1cccc(OC2CCN(S(C)(=O)=O)CC2)c1,4,8.3*,0,3,1,8,8,10*
O=c1[nH]c(CN2CCN(S(=O)(=O)c3ccccc3C(F)(F)F)CC2)nc2sc3c(c12)CCCC3,1,12*,-1,-1,1,-2,-2,0
CCOc1ccc(/C=C/C(=O)c2ccccc2)cc1,6.2*,9.9*,0,4,2,8,6,12*
CCCCN1C(=O)C(CC(=O)NC(c2ccccc2)c2ccccc2)CC(C(=O)N(C(C)C)C(C)C)=C1C (centres undefined),-1,-4,0,0,-1,0,·,·
COc1ccccc1NC(=O)Nc1ccc(N2CCOCC2)cc1,1,8.8*,-1,4,2,8,8.1*,5.6*
COc1ccc(-c2csc3nc(C)n(-n4cccc4)c(=O)c23)cc1OC,0,9.1*,-1,-1,0,-1,-2,2
C(=C\c1nc(N2CCCC2)c2ccccc2n1)/c1ccccc1,0,9.0*,-2,-1,-1,2,15*,2
Cc1ccc(C(=O)Nc2cccnc2N2CCN(C)CC2)cc1,0,1,-2,-1,0,-3,·,·
SMILES,hcDAF-12 act,SMARCA2 activ,ssDAF-12 act,DAX1 inh-1,DAX1 inh-2,hgDAF-12 ag,SMARCA2 act conf,GAL4-VP16 Luc
CC(=O)NCCc1cc2ccc(C)c(C)c2[nH]c1=O,0,8.3*,-1,1,1,-3,-1,1
CCn1c(=NC(=O)COc2ccccc2)sc2cccc(F)c21,-2,-1,-2,0,0,-1,·,·
Cc1nc(CS(=O)(=O)c2ccccc2)cc(Sc2ccccc2Cl)n1,1,8.2*,-1,0,1,2,7,6.9*
CN(CC(=O)Nc1ccccc1Br)C(=O)c1ccc(-c2ccc(Cl)cc2)o1,-2,8.9*,-1,-1,-2,0,-2,2
C[C@@H]1Cn2cnc(C(=O)N[C@@H](C)c3ccccc3)c2C(=O)N1,3,-2,-1,0,1,1,·,·
Cc1cccc(NC(=O)CCc2nc3sc4c(c3c(=O)[nH]2)CCCC4)c1,-2,0,-1,0,-1,3,·,·
CCC(O)(CC)C(=O)NN(C(=O)CCl)c1ccccc1,-3,8.7*,-2,-1,-1,-1,2,0
O=C(CSc1cccc[n+]1[O-])Nc1ccccc1Oc1ccccc1,-2,8.4*,-1,-1,1,-3,10*,2
CCC(C(=O)NC1CCCC1)N(C(=O)Cn1nnc(-c2ccc(C)o2)n1)c1ccc(F)cc1 (centres undefined),0,-1,-1,-1,0,-1,·,·
CN(C)CCCN1C(=O)c2cccc3c(Br)ccc(c23)C1=O,1,9.2*,-1,0,0,1,35*,0
Cc1nc2sc(C(=O)NCc3ccncc3)c(N)c2c(C)c1Cl,-2,0,-1,·,1,2,·,·
CNC[C@@H]1OCc2ccccc2-c2ccccc2C(=O)N([C@@H](C)CO)C[C@@H]1C,-1,-1,-2,1,1,-2,·,·

# Screening data deposited in PubChem by The Scripps Research Institute Molecular Screening Center.
